Hit rate of the full screen: of about 5,500 compounds, about 2,000 (36%) were called active. Roughly 18% stayed inconclusive and do not appear here. No stated cut-off is given here; in the data, active means normalized growth mostly below about 0.91 (no sharp cut-off); inconclusive means no clear call, values can overlap the other calls; inactive means mostly above about 0.92. The list shows a part of the results.
Test: chemical genetic growth profiling, strain panel (AID 1159580);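 further: tested at 20 µM; growth read once vehicle control cultures reached saturation at 30 °C; 1 = growth at the plate median or of vehicle wells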
Conditions: S. cerevisiae deletion strains, growth OD

Measured: normalized growth

CC(C)(C)NCC(O)c1cc(Cl)c(N)c(Cl)c1 (centres undefined)
inactive: locus YAL013W, strain DEP1, stronger effect = lower value 1.01 | locus YAL021C, strain ccr4, stronger effect = lower value 0.985 | locus YAL026C, strain drs2, stronger effect = lower value 1 | locus YAL030W, strain snc1, stronger effect = lower value 1 | locus YBL061C, strain skt5, stronger effect = lower value 1 | locus YBR009C, strain hhf1, stronger effect = lower value 1 | locus YBR021W, strain FUR4, stronger effect = lower value 1 | locus YBR023C, strain chs3, stronger effect = lower value 1 | locus YBR171W, strain sec66, stronger effect = lower value 1 | locus YBR229C, strain ROT2, stronger effect = lower value 1.01 | locus YBR231C, strain swc5, stronger effect = lower value 0.992 | locus YBR279W, strain paf1, stronger effect = lower value 1.01 | locus YCL011C, strain gbp2, stronger effect = lower value 1.01 | locus YCL016C, strain dcc1, stronger effect = lower value 0.998 | locus YCL029C, strain bik1, stronger effect = lower value 0.993 | locus YCL061C, strain MRC1, stronger effect = lower value 1.01 | locus YCL069W, strain vba3, stronger effect = lower value 0.992 | locus YCR088W, strain abp1, stronger effect = lower value 0.998 | locus YDL005C, strain med2, stronger effect = lower value 0.996 | locus YDL035C, strain GPR1, stronger effect = lower value 1.01 | locus YDL040C, strain nat1, stronger effect = lower value 0.988 | locus YDL074C, strain BRE1, stronger effect = lower value 1 | locus YDL101C, strain DUN1, stronger effect = lower value 1.01 | locus YDL134C, strain PPH21, stronger effect = lower value 1.02 | locus YDL185W, strain tfp1, stronger effect = lower value 1 | locus YDL192W, strain arf1, stronger effect = lower value 1 | locus YDR001C, strain nth1, stronger effect = lower value 0.995 | locus YDR069C, strain doa4, stronger effect = lower value 0.989 | locus YDR101C, strain arx1, stronger effect = lower value 0.983 | locus YDR137W, strain rgp1, stronger effect = lower value 1 | locus YDR150W, strain NUM1, stronger effect = lower value 1.02 | locus YDR159W, strain sac3, stronger effect = lower value 0.978 | locus YDR162C, strain NBP2, stronger effect = lower value 1 | locus YDR195W, strain ref2 0.961 | locus YDR297W, strain sur2, stronger effect = lower value 1 | locus YDR318W, strain mcm21, stronger effect = lower value 0.994 | locus YDR334W, strain swr1, stronger effect = lower value 1 | locus YDR335W, strain msn5, stronger effect = lower value 0.994 | locus YDR388W, stronger effect = lower value 0.992 | locus YDR392W, strain spt3, stronger effect = lower value 0.876 | locus YDR502C, strain sam2, stronger effect = lower value 1.01 | locus YEL003W, strain gim4, stronger effect = lower value 1 | locus YEL037C, strain rad23, stronger effect = lower value 0.998 | locus YEL061C, strain CIN8 (second series), stronger effect = lower value 1 | locus YEL061C, strain CIN8, stronger effect = lower value 1.01 | locus YER015W, strain faa2, stronger effect = lower value 0.999 | locus YER016W, strain bim1, stronger effect = lower value 1 | locus YER110C, stronger effect = lower value 0.998 | locus YER111C, strain swi4, stronger effect = lower value 1.01 | locus YER155C, strain BEM2 (second series), stronger effect = lower value 1.01 | locus YER155C, strain BEM2, stronger effect = lower value 1.02 | locus YER167W, strain BCK2, stronger effect = lower value 1.01 | locus YFR010W, strain ubp6, stronger effect = lower value 0.994 | locus YGL078C, strain dbp3, stronger effect = lower value 1.01 | locus YGL086W, strain mad1, stronger effect = lower value 0.997 | locus YGL167C, strain pmr1, stronger effect = lower value 1 | locus YGL173C, strain kem1, stronger effect = lower value 0.996 | locus YGL227W, strain vid30, stronger effect = lower value 1 | locus YGL240W, strain doc1, stronger effect = lower value 0.98 | locus YGL248W, strain PDE1, stronger effect = lower value 1 | locus YGL253W, strain hxk2, stronger effect = lower value 0.984 | locus YGR078C, strain PAC10, stronger effect = lower value 1.01 | locus YGR135W, strain pre9, stronger effect = lower value 1.01 | locus YGR229C, strain SMI1, stronger effect = lower value 1.01 | locus YGR252W, strain gcn5, stronger effect = lower value 1.04 | locus YHR013C, strain ard1, stronger effect = lower value 0.983 | locus YHR027C, strain rpn1, stronger effect = lower value 0.994 | locus YHR030C, strain SLT2, stronger effect = lower value 1.01 | locus YHR079C, strain IRE1 (second series), stronger effect = lower value 1 | locus YHR094C, strain hxt1, stronger effect = lower value 1 | locus YHR129C, strain ARP1, stronger effect = lower value 1.02 | locus YHR142W, strain chs7, stronger effect = lower value 0.997 | locus YHR200W, strain rpn10, stronger effect = lower value 1 | locus YIL066C, strain RNR3, stronger effect = lower value 1.01 | locus YIL073C, strain SPO22, stronger effect = lower value 1 | locus YIL125W, strain kgd1, stronger effect = lower value 1 | locus YIR030C, strain dcg1, stronger effect = lower value 0.995 | locus YJL092W, strain hpr5, stronger effect = lower value 0.997 | locus YJL095W, strain BCK1 (second series), stronger effect = lower value 1 | locus YJL095W, strain BCK1, stronger effect = lower value 1.01 | locus YJL115W, strain asf1, stronger effect = lower value 1 | locus YJL129C, strain trk1, stronger effect = lower value 0.996 | locus YJL134W, strain LCB3, stronger effect = lower value 1.01 | locus YJL154C, strain vps35, stronger effect = lower value 1 | locus YJL164C, strain tpk1, stronger effect = lower value 1 | locus YJL166W, strain qcr8, stronger effect = lower value 0.991 | locus YJL168C, strain set2, stronger effect = lower value 0.992 | locus YJL187C, strain SWE1 (second series), stronger effect = lower value 1.01 | locus YJL187C, strain SWE1, stronger effect = lower value 1

Reference: PubChem BioAssay AID1159580 (chemical genetic matrix, 2015)
